Assay outcomes: PubChem, Broad Institute
PDI inh: inhibitors of human PDI, primary screen, biochemical, turbidity, single point, plate reader; Protein disulfide-isomerase (Homo sapiens), P07237; PDI insulin aggregation turbidity, A650, 90 min; inhibition, % at 10 µM; 0.052% of 350,000 active;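 active = mean inhibition across replicates of 30% or more, whatever share of single replicates reach that level; inconclusive = mean inhibition below 30% while every single replicate reaches 30%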
Target sequence (P07237 whole entry, looked up): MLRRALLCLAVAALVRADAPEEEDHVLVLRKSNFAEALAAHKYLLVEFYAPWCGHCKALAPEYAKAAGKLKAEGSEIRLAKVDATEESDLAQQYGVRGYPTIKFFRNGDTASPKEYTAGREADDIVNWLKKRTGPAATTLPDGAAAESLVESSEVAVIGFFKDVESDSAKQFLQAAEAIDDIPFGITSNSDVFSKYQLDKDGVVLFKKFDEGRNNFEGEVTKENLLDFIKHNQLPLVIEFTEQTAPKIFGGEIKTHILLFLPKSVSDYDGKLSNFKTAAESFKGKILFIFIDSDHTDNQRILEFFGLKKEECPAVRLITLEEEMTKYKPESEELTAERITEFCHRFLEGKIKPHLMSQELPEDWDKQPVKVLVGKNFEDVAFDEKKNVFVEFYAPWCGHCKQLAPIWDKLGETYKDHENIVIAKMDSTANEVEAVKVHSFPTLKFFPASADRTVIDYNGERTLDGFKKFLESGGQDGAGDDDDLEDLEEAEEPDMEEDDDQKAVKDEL
DENV2 CPE: inhibitors of DENV2 cytopathic effect, primary screen, cell-based, plate reader, single concentration | CPE inhibition, % at 9.99 µM | 1.7% of 350,000 active | DENV2-infected cells, cytopathic effect rescue; in the data active = CPE inhibition above about 20%, passing the limit was not always enough; inconclusive = no clear call, values can overlap the other calls; tested in BHK-21 cells;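 also: 0% = median of neutral control wells and 100% = median of positive control wells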
ERAP1 HTS inh: human ERAP1 aminopeptidase inhibitors, primary screen, biochemical, single point, plate reader. recombinant ERAP1, Leu-AMC fluorescence, 60 min. Endoplasmic reticulum aminopeptidase 1 (Homo sapiens), Q9NZ08. 0.15% of 340,000 active. inhibition, % at 10.7 µM. AID 652197, 2013;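 active = mean replicate inhibition of at least 30%, or all replicates individually reaching that 30% level; inactive = mean below 30% and not every replicate reaching it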;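 also: 0% = neutral control wells and 100% = L-leucinethiol positive control wells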
MLL AF4-AF9 inh: inhibitors of AF4 peptide binding to AF9, primary screen, biochemical, AlphaScreen, biotin-AF4 peptide, FLAG-AF9, single point; Protein AF-9 (Homo sapiens), P42568; inhibition, % at 10 µM; 0.47% of 350,000 active;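 active = every replicate reaching a set inhibition limit, whatever the replicate mean, cut at about 25% in these data; inconclusive = mean inhibition reaches that limit but some replicates miss it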;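 also: 0% = plate neutral control median and 100% = total signal loss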
ERp5 block: inhibitors of ERp5-driven insulin aggregation, primary screen, biochemical, turbidity, absorbance 650 nm, single point; 0.05% of 350,000 active; inhibition, % at 9.99 µM; 90 min;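 active = mean replicate inhibition above about 25%, with every replicate also reaching it, limit read from the data, passing the limit was not always enough; inconclusive = only one of those two criteria met; inactive = neither criterion met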
Starred values were filed as active, the others as inactive. Hits are enriched below; roughly 1.8% of the tested compounds scored in any of these assays.

How did CC(=O)N1[C@H](CN(C)C(=O)c2ccccc2F)[C@@H](c2ccccc2)[C@@H]1CO do in these assays?
DENV2 CPE: 61*; ERAP1 HTS inh: 3; MLL AF4-AF9 inh: -11; ERp5 block: 0

How did N[C@@H](CO)c1nnc([C@H](CCC(=O)O)NC(=O)C2CCNCC2)o1 do in these assays?
PDI inh: 0; DENV2 CPE: -8; ERAP1 HTS inh: -3; MLL AF4-AF9 inh: -2; ERp5 block: -3

What do the screens show for `C#CCn1c(=NC(=O)c2cccs2)sc2cccc(OCC)c21`?
DENV2 CPE: 2; ERAP1 HTS inh: 7; MLL AF4-AF9 inh: -18; ERp5 block: 4

What do the screens show for `O=C(c1cnccn1)N1CC[C@@H]2[C@@H](CO)Nc3ccc(-c4ccccc4F)cc3[C@@H]21`?
DENV2 CPE: 114*; ERAP1 HTS inh: 0; MLL AF4-AF9 inh: -1; ERp5 block: 1

What do the screens show for `CCOC(=O)c1c(NC(=O)c2ccno2)c2cc([N+](=O)[O-])ccc2n1C`?
PDI inh: 10; DENV2 CPE: 84*; ERAP1 HTS inh: -3; ERp5 block: -3

Results for Cc1c(C(=O)NCCCN2CCOCC2)sc2nc(-c3ccccc3)cn12 ?
DENV2 CPE: 87*; ERAP1 HTS inh: 3; MLL AF4-AF9 inh: 0; ERp5 block: 0

What do the screens show for `COC(=O)c1c(CCl)noc1C(=O)NCC1CCCO1` (stereo unspecified)?
PDI inh: -4; DENV2 CPE: 33*; ERAP1 HTS inh: -3; MLL AF4-AF9 inh: -1; ERp5 block: 8

How did C[C@@H]1CN([C@@H](C)CO)C(=O)c2cc(NC(=O)Cn3cnnn3)ccc2O[C@@H]1CN(C)C(=O)Nc1ccc(F)cc1 do in these assays?
DENV2 CPE: 0; ERAP1 HTS inh: 0; MLL AF4-AF9 inh: 1; ERp5 block: -9

What do the screens show for `Cc1ccc(NC(=O)CSc2nccn2C)cc1F`?
PDI inh: 9; DENV2 CPE: 18; ERAP1 HTS inh: 2; MLL AF4-AF9 inh: -7; ERp5 block: 2

Results for CS(=O)(=O)N1CC2(C1)[C@H](c1ccccc1)[C@H](CO)N2CC1CCCC1 ?
DENV2 CPE: 2; ERAP1 HTS inh: 1; MLL AF4-AF9 inh: -17; ERp5 block: 3

What do the screens show for `O=S(=O)(NN1CCOCC1)c1cc(Cl)cc(Cl)c1O`?
PDI inh: -2; DENV2 CPE: -3; ERAP1 HTS inh: 37*; MLL AF4-AF9 inh: -9; ERp5 block: 1

How did CCCNC(=O)C[C@H]1C[C@@H]2c3cc(NC(=O)CC4CC4)ccc3O[C@@H]2[C@@H](CO)O1 do in these assays?
DENV2 CPE: -5; ERAP1 HTS inh: 2; MLL AF4-AF9 inh: -1; ERp5 block: 62*

Results for C[C@H](CO)N1C[C@H](C)[C@H](CN(C)Cc2ccccc2)Oc2ccc(NS(=O)(=O)c3ccccc3)cc2CC1=O ?
DENV2 CPE: 55*; ERAP1 HTS inh: 0; MLL AF4-AF9 inh: 4; ERp5 block: 1

What do the screens show for `COc1ccc2c3c(n(C)c2c1)[C@@H](CO)NCC31CN(CC2CCOCC2)C1`?
DENV2 CPE: -6; ERAP1 HTS inh: 1; MLL AF4-AF9 inh: 32*; ERp5 block: -7

How did CCCN(CC(=O)Nc1ccccc1C)C(=O)C1CCN(S(=O)(=O)c2ccc(C)c(C)c2)CC1 do in these assays?
PDI inh: 1; DENV2 CPE: 27*; ERAP1 HTS inh: -8; MLL AF4-AF9 inh: 1; ERp5 block: -2

How did COCCN1Cc2cccc(C(=O)Nc3cc(C)cc(C)c3)c2C1=O do in these assays?
PDI inh: -3

How did CCOc1ccccc1NC(=O)C(C)N1C(=O)c2ccccc2S1(=O)=O (stereo unspecified) do in these assays?
PDI inh: -2; DENV2 CPE: -2; ERAP1 HTS inh: -2; MLL AF4-AF9 inh: 29*; ERp5 block: 0

Results for COc1cccc(CNC(=O)[C@H]2[C@H](CO)[C@H]3Cn4c(cccc4=O)[C@@H]2N3C(=O)C2CCC2)c1 ?
DENV2 CPE: 3; ERAP1 HTS inh: -1; MLL AF4-AF9 inh: -1; ERp5 block: -3

What do the screens show for `CC[C@@H]1[C@H]2CCCC(=O)N3CC[C@@H](C[C@@H]1OC(=O)NCc1ccccc1)[C@@H]23`?
PDI inh: 7; DENV2 CPE: -2; ERAP1 HTS inh: 1; MLL AF4-AF9 inh: 0; ERp5 block: 1

What do the screens show for `CN(C)CCCNC(=O)C[C@@H]1CC[C@H]2[C@@H](COC[C@H](O)CN2S(=O)(=O)c2ccccc2)O1`?
DENV2 CPE: 60*; ERAP1 HTS inh: -1; MLL AF4-AF9 inh: -2; ERp5 block: 6

How did CCOC(=O)c1ccc(NC(=O)c2nc[nH]c2C(=O)NC[C@@H](C)O)cc1 do in these assays?
PDI inh: 5; DENV2 CPE: -1; ERAP1 HTS inh: -1; MLL AF4-AF9 inh: -1; ERp5 block: 6

What do the screens show for `Cc1cc2ccccn2c1C(=S)NC(=O)c1ccccc1`?
PDI inh: 2; DENV2 CPE: -4; ERAP1 HTS inh: 10; MLL AF4-AF9 inh: 8; ERp5 block: 8

Results for CN(C)C(=O)C[C@@H]1CC[C@@H]2[C@H](COc3ccc(NC(=O)C4CCCC4)cc3C(=O)N2C)O1 ?
DENV2 CPE: 3; ERAP1 HTS inh: -4; MLL AF4-AF9 inh: -17; ERp5 block: -1

How did C[C@H](CO)N1C[C@H](C)[C@@H](CN(C)CC2CC2)OCCCC[C@H](C)Oc2ccc(NC(=O)Nc3ccc4c(c3)OCO4)cc2C1=O do in these assays?
DENV2 CPE: -1; ERAP1 HTS inh: -1; MLL AF4-AF9 inh: 29*; ERp5 block: -4

Results for COCC(=O)Nc1ccc2c(c1)OC[C@@H](C)N(C(=O)COC)C[C@H](C)[C@H](OC)CN(C)C2=O ?
DENV2 CPE: 10; ERAP1 HTS inh: 1; MLL AF4-AF9 inh: -3; ERp5 block: 1

How did N#C[C@@H]1[C@@H](c2ccc(/C=C/c3ccccc3)cc2)[C@@H](CO)N1C(=O)C1CCCC1 do in these assays?
DENV2 CPE: 26*; ERAP1 HTS inh: 2; MLL AF4-AF9 inh: -2; ERp5 block: -2

How did Cc1cccc([C@@H]2[C@@H]3C(=O)N(Cc4ccccc4)C(=O)[C@@H]3[C@]3(Cc4ccccc4)C(=O)N(c4ccccc4)C(=O)N23)c1 do in these assays?
PDI inh: -1; DENV2 CPE: 1; ERAP1 HTS inh: -5; MLL AF4-AF9 inh: -1; ERp5 block: 0

What do the screens show for `COc1ccc(NC(=O)N(C)C[C@@H]2Oc3ccc(NC(=O)Nc4ccc(C(F)(F)F)cc4)cc3CC(=O)N([C@H](C)CO)C[C@@H]2C)cc1`?
DENV2 CPE: 53*; ERAP1 HTS inh: 2; MLL AF4-AF9 inh: 1; ERp5 block: -14
